Rows were chosen to be rich in hits. Some 12% of all compounds tested hit in one or more screens of this group.
JMJD2A Tudor = qHTS Assay for Inhibitors of JMJD2A-Tudor Domain; Potency, µM (titrated, usually from 114 µM), most hits filed as inhibitors; Lysine-specific demethylase 4A (Homo sapiens), O75164; 390,000 tested, 4.4% active; AlphaScreen JMJD2A-Tudor / H3K4me3 peptide binding; note: nearly all actives have a fitted effect of over 50% in size
G9a inh = qHTS Assay for Inhibitors of Histone Lysine Methyltransferase G9a; Histone-lysine N-methyltransferase EHMT2 (Homo sapiens), Q96KQ7; G9a H3K9 monomethylation, AlphaScreen, 2 h; Potency, µM (highest dose often 102 µM), hits mostly inhibitors; 350,000 tested, 8.8% active; AID 504332, 2011; note: nearly all actives have a fitted effect of over 75% in size
Target sequence (Q96KQ7 913-1193 limits assumed): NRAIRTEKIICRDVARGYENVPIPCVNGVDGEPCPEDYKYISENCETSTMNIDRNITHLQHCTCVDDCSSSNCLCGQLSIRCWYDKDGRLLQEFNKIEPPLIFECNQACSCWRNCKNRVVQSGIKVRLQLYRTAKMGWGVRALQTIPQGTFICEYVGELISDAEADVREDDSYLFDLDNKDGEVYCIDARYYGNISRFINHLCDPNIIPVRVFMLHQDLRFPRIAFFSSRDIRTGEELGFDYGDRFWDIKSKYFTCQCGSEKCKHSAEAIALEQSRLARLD
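Using a bead-based AlphaScreen, monomethylated H3K9 product from 2 h room-temperature reactions (G9a 20 nM, peptide 500 nM, SAM 20 uM) was detected with 0.5 ug/mL rabbit anti-H3K9me1 antibody.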
HP1b chromo inh = HTS for Inhibitors of HP1-beta Chromodomain Interactions with Methylated Histone Tails; Chromobox protein homolog 1 (Homo sapiens), P83916; AlphaScreen HP1-beta / biotin-H3K9me3 peptide binding; Potency, µM (series often up to 114 µM), most hits filed as inhibitors; 390,000 tested, 0.56% active; AID 540317, 2011; note: nearly all actives have a fitted effect of over 70% in size
Target sequence (P83916 whole entry, looked up): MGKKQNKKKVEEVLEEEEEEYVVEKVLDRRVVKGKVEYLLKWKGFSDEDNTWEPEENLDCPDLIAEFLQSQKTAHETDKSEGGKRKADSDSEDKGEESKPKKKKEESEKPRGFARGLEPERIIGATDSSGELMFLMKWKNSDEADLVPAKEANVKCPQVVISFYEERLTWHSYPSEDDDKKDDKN
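HP1-beta protein (50 nM final) preincubated 30 min at room temperature with biotinylated H3(1-18)K9me3 peptide (50 nM) in PBS pH 7.4, 0.01% Tween-20, then compound added for 30 min. AlphaScreen streptavidin donor/nickel chelate acceptor beads (10 ug/mL final), 30 min dark, luminescence read.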
L3MBTL1 block = qHTS Assay for the Inhibitors of L3MBTL1. Lethal(3)malignant brain tumor-like protein 1 (Homo sapiens), Q9Y468. AlphaScreen L3MBTL1–H3K9me1 peptide binding. Potency, µM (top dose mostly 57.1 µM), hits mostly inhibitors. 230,000 tested, 0.66% active; note: nearly all actives have a fitted effect of over 60% in size
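L3MBTL1 (50 nM) pre-complexed 30 min with biotinylated H3(1-15)K9me1 peptide (75 nM), then compounds added for 30 min at room temperature; AlphaScreen streptavidin donor/nickel chelate acceptor beads (10 ug/mL final) read after 30 min dark incubation.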
BAZ2B block = qHTS Assay for Inhibitors of BAZ2B. 360,000 tested, 4.4% active. AID 504333, 2011. Potency, µM (highest dose often 114 µM), usual class: inhibitors. Bromodomain adjacent to zinc finger domain protein 2B (Homo sapiens), Q9UIF8. AlphaScreen BAZ2B-H3K14Ac peptide displacement; note: nearly all actives have a fitted effect of over 60% in size
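Protein-peptide AlphaScreen: BAZ2B 50 nM, b-H3K14Ac 50 nM, 1x PBS pH 7.4 + 0.01% Tween-20. Preincubation 30 min RT; cpd 30 min RT (top 110 uM); beads 20 min RT, light-protected.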
Sfp inh = qHTS Assay for Inhibitors of Bacillus subtilis Sfp phosphopantetheinyl transferase (PPTase). 4'-phosphopantetheinyl transferase ffp (Bacillus subtilis), Q9F4F7. Biochemical Sfp PPTase activity, qHTS. Potency, µM, hits mostly inhibitors. 310,000 tested, 3.5% active. AID 1490, 2009;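 note: the enzyme is Sfp with the accession as filed and its product quenches rhodamine fluorescence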
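Sfp 15 nM + cpd, 15 min RT; start w/ rhodamine-CoA 5 uM, BHQ-2-YbbR 12.5 uM (final); 50 mM Hepes pH 7.6, 10 mM MgCl2, 0.01% NP-40, 0.01% BSA; read 525/598 nm at 0 and 30 min.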
Numbers stand for hits; - = inactive; ? = inconclusive; . = no result given; [ ] = remark or other dose. Calls come from the whole dose curve; as a rule, active = well fitted curve in the direction sought with a large enough effect; inconclusive = small, poorly fitted or top-dose-only effect, or another doubt; inactive = no such curve, though single readings can be large; an effect the other way counts as inactive or inconclusive.

SMILES | JMJD2A Tudor | G9a inh | HP1b chromo inh | L3MBTL1 block | BAZ2B block | Sfp inh
CCN(CC)C(=O)Cn1cnc2c1c(=O)n(C)c(=O)n2C | - | 56.2µM | - | . | - | -
Cc1ccnc(SCc2cc(=O)c(OC(=O)c3cccs3)co2)n1 | - | - | - | . | - | -
CC(CCC(=O)O)C1CCC2C3C(O)C[C@@H]4CC(O)CC[C@@]4(C)C3CC(O)[C@]12C (some centres not stated) | . | . | . | . | . | -
COC(=O)c1c[nH]n2c(=O)cc(CCl)nc12 | 79µM | - | - | - | ? | -
CC(=O)c1cccc(OCC(O)CNCC2CCCCC2)c1 (configuration not stated) | 8.9µM | - | 71µM | . | 56µM | -
COc1cccc(C(=O)Nc2ccc(NC(=O)C3CC3)nc2)c1 | - | 39.8µM | - | . | - | -
O=S(=O)(c1cccc(F)c1)N1CCC(Oc2ccc(-n3cnnn3)cc2)CC1 | - | - | - | . | - | .
O=C(C1CCN(S(=O)(=O)Cc2ccccc2)CC1)N1CCN(c2ccccc2)CC1 | - | - | - | . | - | .
CC(C)c1cnc2c(c1SCC(=O)Nc1ccc(C(N)=O)cc1)c(=O)n(C)c(=O)n2C | - | - | - | . | - | .
Cc1cc(C)cc(NC(=O)CN2C(=O)COc3ccc(S(=O)(=O)Nc4ccccc4)cc32)c1 | - | - | - | . | - | .
CC(Sc1nc(C(C)(C)C)cc(-c2ccccc2)c1C#N)C(=O)Nc1ccccc1 (configuration not stated) | - | 7.9µM | ? | - | - | 14µM
Cc1ccc(C2CC(C(F)(F)F)n3ncc(C(N)=O)c3N2)cc1 (configuration not stated) | - | - | - | - | - | -
O=C(Cc1nnc(-c2nc3ccccc3[nH]2)o1)Nc1cc(C(F)(F)F)ccc1Cl | - | . | . | . | . | .
O=C(Nc1ncccn1)c1ccc([N+](=O)[O-])cc1 | - | - | - | . | - | -
Cc1ccc(-n2c(=O)c3ccc(C(=O)NCc4ccco4)cc3n(Cc3ccc(Cl)cc3)c2=O)cc1 | - | - | - | . | . | .
CCOC(=O)c1cc2c(=O)n3ccccc3nc2n(CC2CCCO2)c1=NC(=O)c1cc(C)cc(C)c1 (configuration not stated) | - | - | - | . | - | .
O=C(N/N=C/c1ccco1)Nc1ccccc1 | - | 79.4µM | - | - | - | -
O=C(Nc1cccc(C(=O)N2CCN(c3ccccc3)CC2)c1)c1nsc2ccccc12 | - | - | - | . | - | .
Cc1cccc(NC(=O)Nc2c(C)n(C)n(-c3ccccc3)c2=O)c1C | - | - | - | . | - | -
O=c1[nH]c(-c2cccnc2)nc2ccccc12 | - | - | - | - | - | -
Cc1ccc2cc(CN(Cc3ccc4c(c3)OCO4)Cc3nnnn3Cc3ccco3)c(=O)[nH]c2c1 | - | ? | - | . | ? | 25µM
Cc1ccc(C2C(C#N)=C3N=C(N)c4ccccc4N3C3=C2C(=O)CCC3)cc1 (configuration not stated) | ? | ? | - | . | 50.1µM | -
O=c1[nH]c(C(Cl)Cl)nc2sc3c(c12)CCN(Cc1ccccc1)C3 | 79.4µM | 8.91µM | - | - | ? | -
COc1ccc(NC(=S)NCCSc2ccc(Cl)cc2)c(OC)c1 | - | 13µM | - | ? | ? | ?
O=C(N/N=C/c1ccncc1)c1cccs1 | - | - | - | . | - | -
SMILES | JMJD2A Tudor | G9a inh | HP1b chromo inh | L3MBTL1 block | BAZ2B block | Sfp inh
NC(=S)N=Nc1c(O)n(Cc2ccccc2)c2ccccc12 | - | - | - | - | ? | -
COc1ccc2c(c1)[nH]c1c(=O)n(/N=C/c3ccc(OC)c(CN4CCCC4)c3)cnc12 | -[11.4 µM] | -[12.7 µM] | - | - | - | -
COc1ccc(OC)c(CNC(=O)C2CCN(S(=O)(=O)c3cn(C)cn3)CC2)c1 | - | -[12.7 µM] | - | . | - | .
COc1ccc(S(=O)(=O)N2CCN(Cc3ccccc3[N+](=O)[O-])CC2)cc1 | 3.16µM | . | ? | . | . | .
Cc1cccc(N2CCN(Cc3ccoc3)CC2)c1C | 11.2µM | 10µM | ? | . | 50.1µM | -
Nc1c(C(=O)NCCc2ccccc2)nnn1CC(=O)Nc1ccc(Cl)cc1 | - | - | - | . | - | .
Cc1ccc(CN=c2c([N+](=O)[O-])nn(-c3ccc(Cl)cc3)n2O)cc1 | ? | 50.1µM | ? | - | ? | ?
Cc1ccc(S(=O)(=O)NCCc2nnc3ccc(SCC(=O)Nc4ccc(F)cc4F)nn23)cc1 | - | - | - | . | - | .
CC(C)CNc1nc(Oc2ccc(OCC(N)=O)nn2)nc(N2CCOCC2)n1 | - | - | - | . | - | .
CCN(CC)S(=O)(=O)c1ccc(/C=C/C(=O)Nc2ccc(N3CCOCC3)cc2)cc1 | ? | 44.7µM | - | - | ? | -
COc1ccc(-c2nc(C)sc2C)cc1 | 32µM | ? | ? | - | - | -
COc1ccc(CCNC(=O)Cc2ccc(NC(=O)N3CCSc4ncccc43)cc2)cc1OC | - | - | - | . | - | .
CCCS(=O)(=O)N1CCN(Cc2ccccc2C(F)(F)F)CC1 | 20µM | 10µM | ? | - | - | 50.1µM
CCN1C(=O)C(CC(=O)Nc2ccc(OC)cc2)N(CCCN2CCN(c3ccc(OC)cc3)CC2)C1=S (configuration not stated) | 50µM | ? | - | . | 32µM | -
CCN1c2ccccc2N(C)C1(C)c1ccccc1 (configuration not stated) | 8.9µM | 2.5µM | 32µM | - | 28µM | 32µM
O=[N+]([O-])c1cc(Br)c(Nc2ccccc2)c([N+](=O)[O-])c1 | 20µM | 40µM | ? | . | 14µM | -
Cc1ccc2oc3c(c(=O)c2c1)C(c1cccs1)N(CCCN(C)C)C3=O (configuration not stated) | - | 39.8µM | - | - | - | ?
COc1ccc(OC)c(Nc2nc(-c3sc(NC(=O)c4ccccc4)nc3C)cs2)c1 | . | -[12.7 µM] | . | - | - | -
Cc1ccc(-n2c(=O)c3c(c4cc(C)ccc4n3C)n(CC(=O)c3ccc(Cl)cc3)c2=O)cc1 | - | - | - | . | - | .
CC(C)[C@H](NC(=O)c1ccccc1)C(=O)OCc1nc2scc(-c3ccccc3)c2c(=O)[nH]1 | - | -[12.7 µM] | - | - | - | -
O=C(CN1C(=O)COc2ccc(S(=O)(=O)Nc3ccccc3)cc21)NCc1ccccc1Cl | - | ? | - | . | - | .
Cc1sc(N/N=C/c2cc([N+](=O)[O-])ccc2O)nc1-c1ccccc1 | 22.4µM | - | - | - | - | -
COc1ccc(Cc2nnc(N/N=C/c3ccc(O)cc3O)[nH]c2=O)cc1OC | 14µM | - | - | 3.5µM | 5µM | ?
N#Cc1nc(COc2ccccc2)oc1N1CCN(c2cccc(Cl)c2)CC1 | - | ? | - | - | ? | -

Source: PubChem BioAssay (National Center for Advancing Translational Sciences (NCATS))
